Measurements as given in PubChem BioAssay (EPA / NIEHS).
Values joined by “and” are separate entries in the source; they are usually repeats but may differ in a detail not shown here. Equal values may be shown once. A structure can be active in one record and inactive in another. Active and inactive are the calls of the source. How the source made its calls: active means hit-call score of the fitted dose curve at least 0.9, where 1 is the maximum; inactive means score below 0.9.

These molecules were tested on CD40, CD40 (gene 958) (assay: BSK_LPS_CD40: BioMAP Diversity Plus: LPS Assay for CD40 Biomarker Activity (AID 2283076)). Settings: primary human HUVEC with PBMC; actives raise or lower the signal.
Method: BSK_LPS is a cell-based, multiplexed-readout assay that uses umbilical vein endothelium and peripheral blood mononuclear cells, a human vascular primary cell co-culture, with measurements taken at 24 hours after chemical dosing in a 96-well plate.BSK_LPS_CD40 is an assay component measured in the BSK_LPS assay. It measures CD40 antibody related to regulation of gene expression using ELISA technology.Data from the assay component BSK_LPS_CD40 was analyzed into 1 assay endpoint. This assay endpoint, BSK_LPS_CD40, was analyzed with bidirectional fitting relative to DMSO as the negative control and baseline of activity. Using a type of binding reporter, gain or loss-of-signal activity can be used to understand changes in the signaling as they relate to the gene CD40. Furthermore, this assay endpoint can be referred to as a primary readout, because this assay has produced multiple assay endpoints where this one serves a signaling function. To generalize the intended target to other relatable targets, this assay endpoint is annotated to the cytokine intended target family, where the subfamily is inflammatory factor.
The levels of cell surface (or secreted, indicated by the prefix "s") biomarker endpoints were measured by ELISA. Overt cytotoxicity to cells in confluent adherent cultures (all systems other than the BT system) was assessed by measuring total protein levels using sulforhodamine B (SRB) staining in parallel cultures at the time of biomarker measurements, indicated as SRB endpoints. For proliferation assays for adherent cell types, individual cell types are cultured at sub-confluence and relative cell numbers quantified by SRB staining at time points optimized for each system (48 h: 3C and CASM3C systems; 72 h: BT and HDF3CGF systems; 96 h: SAg system). SRB was performed by staining cells with 0.1% SRB after fixation with 10% TCA and reading wells at 560 nm.Viability and proliferation of PBMC (T cells) was quantified by Alamar Blue reduction for the SAg and BT systems. For PBMC viability (referred to as PBMC Cytotoxicity within the assay endpoint names), cells were plated (75,000/well in a 96-well plate) and then chemical samples added for 1 h before addition of activators, SEB and TSST-1 (20 ng/mL final concentration each). Cells were incubated for 90 h. Then, Alamar Blue (20 uL/well) (Invitrogen, Cat DAL1100) was added for 6 h, and the plates were read with a fluorescence microplate reader at 546/580 nm (excitation/emission). For PBMC proliferation, cells were plated and activated as above but incubated for only 16 h prior to addition of Alamar Blue. Plates were read after 6 h.

`Cc1cc(O)ccc1Cl` was tested. Which outcome did it give?
The outcome was “inactive”.

`CCOC(=O)C(O)(c1ccc(Cl)cc1)c1ccc(Cl)cc1` was tested. Which AC50 did it give?
The AC50 was 26.1 µM (active).

Which outcome does the source give for `N#Cc1ccc(N(CC(N)=O)CC(F)(F)F)cc1C(F)(F)F` here?
The outcome was “inactive”.

With `Cc1cc2c3c(c1)C(c1ccccc1)=N[C@@H](NC(=O)c1ccncc1)C(=O)N3CC2` as the molecule, how does the AC50 read?
The AC50 was 3.97 µM (active).

`Sc1ccccc1` was tested. Which outcome did it give?
Its outcome is “inactive”.

What does the source list for `O=C(O)C(F)(F)C(F)(F)C(F)(F)C(F)(F)C(F)(F)C(F)(F)C(F)(F)C(F)(F)F`?
AC50: 48.3 µM (active) and 45.1 µM (active); outcome: inactive

With `C[C@]12CCC(=O)C=C1CC[C@@H]1[C@@H]2CC[C@@]2(C)[C@H]1CC[C@]2(C)O` as the molecule, how does the outcome read?
Its outcome is “inactive”.

For `CCNc1nc(NC(C)C)nc(SC)n1`, which outcome is on record?
Its outcome is “inactive”.

How did the outcome turn out when `CCCCCCOC(=O)c1ccccc1C(=O)OCCCCCC` was run?
The outcome was “inactive”.

Which outcome does the source give for `C=CC(N)=O` here?
The outcome was “inactive”.

`CC(C)(O)C(=O)Nc1ccc([N+](=O)[O-])c(C(F)(F)F)c1` was tested. Which outcome did it give?
The outcome was “inactive”.

Which outcome does the source give for `O=NN(c1ccccc1)c1ccccc1` here?
Its outcome is “inactive”.

With `c1ccc(-c2ccccc2)cc1` as the molecule, how does the outcome read?
Its outcome is “inactive”.

With `Nn1cnnc1` as the molecule, how does the outcome read?
The outcome was “inactive”.

`Cc1cccc(C)c1N` was tested. Which outcome did it give?
Its outcome is “inactive”.

For `CC(C)(c1ccccc1)c1ccc(O)cc1`, which AC50 is on record?
The AC50 was 32.5 µM (active).

Which outcome does the source give for `ClC1=C(Cl)[C@]2(Cl)[C@@H]3[C@@H]4C[C@@H]([C@H]5O[C@@H]45)[C@@H]3[C@@]1(Cl)C2(Cl)Cl` here?
The outcome was “inactive”.

Which outcome does the source give for `Nc1ccc(-c2ccc(N)cc2)cc1` here?
The outcome was “inactive”.

With `O=C(NC(=O)c1cc(F)c(F)cc1Cl)Nc1cc(F)ccc1N1CCC(C(=O)O)CC1` as the molecule, how does the outcome read?
The outcome was “inactive”.

How did the AC50 turn out when `Oc1c(Cl)c(Cl)c(Cl)c(Cl)c1Cl` was run?
Its AC50 is 10.2 µM (active) and 15.2 µM (active).

Which outcome does the source give for `C=CC(=O)NCNC(=O)C=C` here?
The outcome was “inactive”.

For `Cc1ccc(O)c(C)c1`, which AC50 is on record?
Its AC50 is 11.6 µM (active).

How did the outcome turn out when `CC#Cc1cc(C)nc(Nc2ccccc2)n1` was run?
Its outcome is “inactive”.

With `ClC1=C(Cl)[C@]2(Cl)[C@@H]3[C@H]4C[C@H]([C@@H]5O[C@H]45)[C@@H]3[C@@]1(Cl)C2(Cl)Cl` as the molecule, how does the outcome read?
The outcome was “inactive”.

For `Oc1ccc(Cl)cc1Cl`, which outcome is on record?
Its outcome is “inactive”.

How did the outcome turn out when `CCCCCCCCOC(=O)c1ccccc1C(=O)OCCCCCCCC` was run?
The outcome was “inactive”.

With `CC(C)C(=O)OCC(C)(C)C(OC(=O)C(C)C)C(C)C` (stereo not given) as the molecule, how does the outcome read?
Its outcome is “inactive”.

With `CCC(=O)O[C@H]1CC[C@H]2[C@@H]3CCC4=CC(=O)CC[C@]4(C)[C@H]3CC[C@]12C` as the molecule, how does the AC50 read?
The AC50 was 28 µM (active).

With `CCC(C)(c1ccc(O)cc1)c1ccc(O)cc1` as the molecule, how does the AC50 read?
Its AC50 is 20 µM (active).

How did the outcome turn out when `CN(C)c1nc(=O)n(C2CCCCC2)c(=O)n1C` was run?
Its outcome is “inactive”.

`CCOP(=S)(OCC)SCSC(C)(C)C` was tested. Which AC50 did it give?
The AC50 was 36.2 µM (active).

Which outcome does the source give for `CCSC(=O)N(CC)C1CCCCC1` here?
The outcome was “inactive”.

`CCOCCOC(C)=O` was tested. Which outcome did it give?
Its outcome is “inactive”.

How did the outcome turn out when `C1CC2OC2CC1C1CO1` (stereo not given) was run?
Its outcome is “inactive”.

Which outcome does the source give for `Cc1cccc([N+](=O)[O-])c1` here?
The outcome was “inactive”.

For `Oc1ccc(C(c2ccc(O)cc2)(C(F)(F)F)C(F)(F)F)cc1`, which AC50 is on record?
The AC50 was 18 µM (active).

Which outcome does the source give for `COc1ccc(O)c(C(C)(C)C)c1` here?
Its outcome is “inactive”.

For `O=C(O)C(F)(F)C(F)(F)C(F)(F)C(F)(F)C(F)(F)F`, which outcome is on record?
The outcome was “inactive”.

How did the AC50 turn out when `CO/C=C(/C(=O)OC)c1ccccc1COc1cccc(C(F)(F)F)n1` was run?
Its AC50 is 18.3 µM (active).
